# Anthrax LF inh2: inhibitors of Bacillus anthracis lethal factor protease. P15917. AID 588501. 360,000 tested, 0.12% active. multiplex microsphere protease cleavage assay, LF. inhibition, % at 10 µM; also: plate controls were buffer without enzyme for full effect and enzyme alone for no effect
# Target sequence (P15917 whole entry, looked up): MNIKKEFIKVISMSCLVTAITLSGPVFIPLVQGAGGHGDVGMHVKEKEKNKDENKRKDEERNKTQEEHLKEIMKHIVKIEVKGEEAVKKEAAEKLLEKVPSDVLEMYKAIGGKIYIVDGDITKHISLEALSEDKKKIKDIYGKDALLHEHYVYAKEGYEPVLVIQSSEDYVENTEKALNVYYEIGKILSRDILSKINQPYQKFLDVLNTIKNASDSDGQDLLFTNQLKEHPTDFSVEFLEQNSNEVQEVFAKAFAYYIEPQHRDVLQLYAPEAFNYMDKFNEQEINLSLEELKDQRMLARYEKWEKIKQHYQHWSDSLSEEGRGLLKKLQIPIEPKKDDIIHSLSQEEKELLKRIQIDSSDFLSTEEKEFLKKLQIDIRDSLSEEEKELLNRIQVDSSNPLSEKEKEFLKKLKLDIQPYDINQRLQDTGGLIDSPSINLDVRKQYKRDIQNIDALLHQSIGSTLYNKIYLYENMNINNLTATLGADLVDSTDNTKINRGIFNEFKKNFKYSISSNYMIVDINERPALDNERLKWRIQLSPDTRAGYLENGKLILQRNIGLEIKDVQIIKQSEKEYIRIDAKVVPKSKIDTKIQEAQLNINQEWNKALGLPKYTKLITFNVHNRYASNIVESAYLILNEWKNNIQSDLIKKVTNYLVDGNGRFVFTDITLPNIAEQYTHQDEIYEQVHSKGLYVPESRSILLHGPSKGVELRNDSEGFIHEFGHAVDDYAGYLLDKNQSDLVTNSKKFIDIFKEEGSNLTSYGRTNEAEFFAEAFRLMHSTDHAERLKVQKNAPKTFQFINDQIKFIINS
# BoNT F protease: inhibitors of Botulinum neurotoxin F light chain protease | Multiplex microsphere protease cleavage assay, flow cytometry | inhibition, % at 10 µM | 360,000 tested, 0.22% active; in the data active = inhibition above about 35%, passing the limit was not always enough; inconclusive = no clear call, values can overlap the other calls; also: plate controls were buffer without enzyme for full effect and enzyme alone for no effect
# Bead autofluor: compound fluorescence in toxin protease inhibitor counterscreen. AID 624483. compound autofluorescence counterscreen, microsphere flow cytometry; hits give high values. fluorescence intensity (concentration not given with the values). 360,000 tested, 3.1% active; in the data active = fluorescence intensity above about 16000; inconclusive = no clear call, values can overlap the other calls
# PriA SSB inh: blocks PriA binding to SSB C-terminal tail; inhibition, % at 33 µM; AlphaScreen SSBct-PriA binding, biotinylated peptide; AID 1272365; 430,000 tested, 0.6% active; in the data active = inhibition mostly above about 37%, no sharp cut-off; inactive = mostly below about 20%;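 also: plate controls were negative control peptide for no effect and reference peptide for full effect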
# BoNT A protease: blocks Botulinum neurotoxin A light chain protease | inhibition, % at 10 µM | 360,000 tested, 0.17% active | AID 588499 | multiplex microsphere protease substrate cleavage, flow cytometry; also: plate controls were buffer without enzyme for full effect and enzyme alone for no effect
# Starred values were filed as active, the others as inactive; ? = inconclusive; . = no result given; ! = not confirmed by another sample. The list is not random: actives were taken first. Their share in the collection is about 3.1%. Rule as the data show it, unless noted: active = inhibition above about 30%; inconclusive = no clear call, values can overlap the other calls; inactive = below that.
SMILES,Anthrax LF inh2,BoNT F protease,Bead autofluor,PriA SSB inh,BoNT A protease
CCn1nc(NC(=O)c2ccco2)c2cc3ccccc3nc21,-0.4,-2.5,16504*,-26.1,0.1
C(=NNc1nc2ccccc2[nH]1)c1c[nH]c2ccccc12,.,.,.,50.4*,.
CCc1c(C)nc2n(c1=O)CC(C(=O)Nc1ccc(S(N)(=O)=O)cc1)CS2 (stereo not given),.,.,.,-1.0,.
CC(CCc1ccccc1)NC(=O)Cc1ccc(Br)cc1 (stereo not given),-13.0,9.3,2915,-23.4,0.9
CN(C)CCN(C(=O)c1ccc(C(=O)c2ccccc2)cc1)c1nc2cc3c(cc2s1)OCO3,1.6,-0.6,?,43.0*!,0.4
O=C(Nc1nc(-c2ccccn2)cs1)c1c[n+]2cccnc2[nH]1,.,.,.,99.0*,.
CCc1ccc(C2=NN(S(C)(=O)=O)C(c3cccs3)C2)cc1 (stereo not given),-3.4,2.2,19673*,-16.5,-1.5
Clc1ccc(-c2nnc3n2CCCC3)cc1,1.1,-1.4,21835*,-19.1,-0.1
C#CCOc1nc(C)cc(C)c1S(=O)(=O)c1ccccc1C,0.5,-2.6,2798,-3.4,-0.2
Cc1ccc(NCC(O)C(O)C(O)CO)cc1C (stereo not given),-1.9,-1.9,20300*,19.4,0.7
CCCN(Cc1cc2ccc(C)cc2[nH]c1=O)S(=O)(=O)c1ccccc1,3.3,1.2,2886,14.0,0.5
O=C(O)CC(C(=O)Nc1ccc(Cl)c(Cl)c1)C1CCCO1 (stereo not given),-5.5,1.6,11218,-6.0,-0.4
CS(=O)(=O)N1CCN(C(=O)c2ccccc2F)CC1,7.0,21.4,4014,1.9,0.9
COc1ccc2c(c1)CC(C)C/C2=N\NC(=O)c1ccco1 (stereo not given),-5.0,-3.1,4381,.,0.9
CC1(C)NC(=O)N(CCSc2ccc(Cl)cc2)C1=O,-1.8,3.0,19822*,-5.7,2.2
CCOc1ccc(CC(=O)N2CC[C@H](S(=O)(=O)C(C)(C)C)C2)cc1,.,.,.,-9.0,.
Cc1ccc(-c2ccc(=O)[nH]n2)cc1,0.6,-3.2,21252*,-4.3,-2.2
CCc1ccc(-c2ccc(=O)n(CC(=O)N3CCN(c4ccccc4)CC3)n2)cc1,.,.,.,0.0,.
CC(=O)Nc1ccc(SCC(=O)Nc2ccc3c(c2)OCO3)nn1,.,.,.,-7.0,.
Cc1ccc(C#N)c(=O)n1C,.,.,.,18.0,.
O=c1c2ccccc2[nH]c(=S)n1-c1cccc(C(F)(F)F)c1,-2.4,-2.5,3418,.,-0.2
CCOC(=O)c1c(/N=C/c2c(O)n(-c3ccc(F)cc3)c(=S)[nH]c2=O)sc2c1CCCC2,56.4*,43.2*,11434,.,101.4*
O=C(c1sc2ccccc2c1Cl)N1CCC2(CC1)OCCO2,-2.7,-5.9,21877*,-1.9,?
COc1ccc(N(CC(=O)NCc2ccc(C)cc2)S(=O)(=O)c2c(C)noc2C)cc1,-1.9,2.7,5142,-2.0,0.2
CCc1nc2oc3ccccc3c(=O)c2c(=O)n1-c1ccccc1,0.5,3.0,16529*,-16.8,0.2
SMILES,Anthrax LF inh2,BoNT F protease,Bead autofluor,PriA SSB inh,BoNT A protease
O=C(Nc1ccccc1)C(=O)Nc1nc(-c2ccccn2)cs1,.,.,.,35.0,.
Cc1ccc(S(=O)(=O)N=C(Sc2ccccc2)c2ccccc2)cc1,.,.,.,-7.2,.
CCOC(=O)C1CCC2(CC1)C(C#N)=C(N)Oc1n[nH]c(C)c12 (stereo not given),1.1,-3.0,20477*,3.8,-2.4
Cc1ccc(N2C[C@@H](CNS(=O)(=O)c3ccc4c(c3)OCCO4)CC2=O)cc1,.,.,.,-3.0,.
O=S(=O)(c1cccc(C(F)(F)F)c1)N1CCN(c2ccc3nncn3n2)CC1,.,.,.,-9.0,.
Clc1cccc(Cl)c1Cn1cc(Br)cn1,-1.4,2.6,16279*,.,0.9
O=C(Cc1csc(SCC(=O)c2cccs2)n1)NCc1c(F)cccc1F,.,.,.,-18.0,.
CCOc1nn(CC)cc1C(=O)NC1CCCCC1,.,.,.,-7.0,.
COc1cc(OC)c(OC)cc1/C=N/N(C)c1ccccc1,-6.4,4.5,3137,.,-0.2
O=[N+]([O-])c1cc(F)c(N2CCc3ccccc3C2)cc1N1CCCCCC1,.,.,.,65.5*,.
CC1(C)NC(=O)N(CCOCCSc2ccccc2)C1=O,0.5,-6.3,24307*,-6.8,-3.3
CC(=O)c1cccc(NC(=O)Nc2ccc(C(=O)N3CCCC3)cc2)c1,-1.0,1.6,22040*,-22.1,0.3
O=C1/C(=C\c2ccccn2)SC(=S)N1c1ccc(S(=O)(=O)Nc2nccs2)cc1,29.6*,?,3634,-4.9,-2.6
COc1ccc(-c2nnc(NN3CCOCC3)[nH]c2=O)cc1,.,.,.,-9.0,.
Cn1c(=O)c2c(ncn2CC(=O)OCC(=O)NC2CCCc3ccccc32)n(C)c1=O (stereo not given),-3.7,-2.6,22870*,-7.2,?
COc1ccccc1NC(=S)NCCc1c[nH]c2ccccc12,-2.0,-4.9,2807,45.2*,0.1
Cc1ccc(CCN2CC(C(=O)N3CCN(c4ccc(F)cc4)CC3)CC2=O)cc1 (stereo not given),-0.3,0.7,20552*,0.1,0.5
COc1ccc(C(=O)CSc2nnc(-c3cc4ccccc4cc3O)n2Cc2ccco2)cc1,-3.7,-5.6,23275*,-2.6,-1.3
Cc1ccc(N2CC(C(N)=O)CC2=O)cc1C (stereo not given),-1.6,-2.0,4303,-13.0,-0.5
CC1CCCN(C(=O)c2ccc3c(c2NCCO)C(=O)c2ccccc2C3=O)C1 (stereo not given),-3.2,-5.8,2813,64.1*,0.5
Clc1ccccc1CSc1nnc(-c2ccncc2)o1,1.3,0.0,6055,-13.1,-0.1
COCCNS(=O)(=O)c1ccc2c(c1)C(=O)c1cc(S(=O)(=O)NCCOC)ccc1-2,-3.1,1.3,16158*,-5.6,0.9
Cn1c(N2CCCCC2)nc2c1c(=O)[nH]c(=O)n2C,-5.0,-1.4,16214*,-12.8,-0.5
CN(C)C(=O)Oc1ccc2ccccc2c1Cl,-2.7,-2.9,23669*,-11.7,-1.3
O=C(Cc1ccc(F)cc1)Nc1ccc2c(c1)N(C(=O)[C@@H]1CCCO1)CC2,.,.,.,2.0,.
SMILES,Anthrax LF inh2,BoNT F protease,Bead autofluor,PriA SSB inh,BoNT A protease
CN1C(=O)CC(N2CCN(c3ccc(Cl)c(Cl)c3)CC2)C1=O (stereo not given),-0.5,2.1,16251*,-0.9,-0.1
COc1cc(C(=O)NCCC(=O)NC2CCCCC2)cc(OC)c1OC,-0.4,-1.3,4953,4.5,1.5
O=C(NCc1ccc(F)cc1Cl)c1ccc(Oc2nccnc2N2CCSCC2)cc1,.,.,.,4.0,.
O=C(CCl)Nc1noc2ncccc12,.,.,.,-1.0,.
Cc1onc(-c2ccccc2)c1C(=O)OCC(=O)Nc1ccc2c(c1)OCO2,-1.9,2.5,19429*,-29.1,2.3
O=C(O)CCCn1c(=S)[nH]c2cc3c(cc2c1=O)OCO3,.,.,.,-15.0,.
Cc1scc(C(=O)N2CCN(S(C)(=O)=O)CC2)c1-c1ccccc1,1.2,-1.3,24362*,0.5,?
O=C(CNC(=O)c1ccccc1C(=O)O)c1ccccc1,3.0,3.0,22929*,-9.9,0.2
CCOC(=O)N1CCC(NC(=O)c2oc3c(c2C)-c2[nH]ncc2CC3)CC1,-3.9,-4.7,20954*,-6.2,?
O=C(c1csc2ccccc12)N1CCN(c2ccc(Cl)c(Cl)c2)CC1,-1.2,-1.2,5800,-5.5,-0.4
COc1ccc(NC(=O)C2C3C=CC(C3)C2C(=O)NCc2ccco2)cc1 (stereo not given),-0.4,-0.6,16864*,-12.9,-0.7
O=C(NC1(C(F)(F)F)N=C2SCCN2C1=O)c1ccccc1 (stereo not given),-4.5,-2.8,24460*,-9.7,-1.5

# Compound activity from PubChem BioAssay.
